A selection: hits, their analogues and other compounds. The true share with any hit is near 2.8%.
SMARCA2 activ – SMARCA2 function activation, primary screen; MG213 cells, MMTV-luciferase reporter, dexamethasone, overnight; activation, % at 9.1 µM; actives 1% (n = 370,000); AID 652017; in the data active means activation above about 7.8%;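 further: 0% = vehicle wells and 100% = reference activator wells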
KLK7 zymogen act – activates the human kallikrein-7 zymogen; purified proKLK7, EDANS-DABCYL substrate fluorescence; 100% is mature enzyme control, 0% vehicle; P49862; activation, % at 7 µM; actives 0.9% (n = 370,000);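 active means activation above the mean of all tested compounds plus 3 SD, computed per campaign excluding outliers beyond control limits, cut at about 13% in these data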
Target sequence (P49862 whole entry, looked up): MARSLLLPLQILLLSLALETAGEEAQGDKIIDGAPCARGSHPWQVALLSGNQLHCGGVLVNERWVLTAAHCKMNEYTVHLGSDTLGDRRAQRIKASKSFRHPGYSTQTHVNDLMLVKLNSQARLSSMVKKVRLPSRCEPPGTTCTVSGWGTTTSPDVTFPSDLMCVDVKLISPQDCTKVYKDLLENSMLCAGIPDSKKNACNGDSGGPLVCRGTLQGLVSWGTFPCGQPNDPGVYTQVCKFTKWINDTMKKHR
bovine MsrA act – bovine methionine sulfoxide reductase A activation | AID 602163 | activation, % at 10.6 µM | actives 0.3% (n = 360,000) | purified bovine MsrA, absorbance read-out; in the data active means activation above about 7.5%;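 further: 0% = vehicle and 100% = reference activator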
MsrA inh – inhibits bovine methionine sulfoxide reductase A | inhibition, % at 15.5 µM | purified bovine MsrA, absorbance read-out | actives 0.75% (n = 360,000); in the data active means inhibition above about 4.5%;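 further: 0% = vehicle wells with enzyme and 100% = reference inhibitor wells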
proKLK7 act conf – proKLK7 activation, confirmation. purified proKLK7, EDANS-DABCYL substrate fluorescence; scaled: vehicle 0, mature enzyme 100. actives 68% (n = 3,200). activation, % at 7 µM. AID 686949. shares compounds with KLK7 zymogen act;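 active means activation, as change over the incubation, above the mean of all tested compounds plus 3 SD, cut at about 13% in these data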
EDANS-DABCYL int – counter-screen for kallikrein-7 activators: EDANS-DABCYL optical interference. shares compounds with KLK7 zymogen act. EDANS-DABCYL substrate fluorescence interference, no enzyme, 4 h; solvent 0%, active enzyme control 100%. activation, % at 7 µM. actives 80% (n = 3,200). AID 686952;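 active means activation above the all-compound mean plus 3 SD, ignoring values outside control-based bounds, cut at about 4.8% in these data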;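 further: value is the 4 h activation minus the activation read at time zero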
EDANS interf – counter-screen for kallikrein-7 activators: EDANS-DABCYL interference, dose response; EC50, µM; EDANS-DABCYL peptide fluorescence interference, no enzyme; actives 20% (n = 250); shares compounds with KLK7 zymogen act;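 active means compounds that raise the fluorescence signal in this interference counterscreen, with EC50 at or below 10 µM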;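 further: intact quenched peptide substrate alone read at 355 nm excitation and 520 nm emission; signal is fluorescence gain from T0 to T4 after four hours at room temperature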
Active calls of the source: *; nt = no result given.

SMILES	SMARCA2 activ	KLK7 zymogen act	bovine MsrA act	MsrA inh	proKLK7 act conf	EDANS-DABCYL int	others
Cc1ccc(/C=C/C(=O)Nc2ccc(S(=O)(=O)Nc3cc(C)nc(C)n3)cc2)cc1	-3.5	0.3	-2.0	3.9	nt	nt
Cc1ccc(Cl)cc1NC(=O)C1CCCCC1C(=O)O (stereo not given)	0.5	14.7*	-3.6	0.8	1.7	0.3
Cc1ccc2nc(NC(=O)c3cccs3)sc2c1	-2.7	27.0*	-4.4	1.0	4.3	11.6*
COc1ccccc1Oc1coc2c(CN3CCOCC3)c(O)ccc2c1=O	6.8	193.3*	-3.2	3.3	67.7*	79.5*
CCC1CCCN1Cn1cnc2c([nH]c3ccc(OC)cc32)c1=O (stereo not given)	-3.0	27.1*	-0.5	1.5	12.1	10.7*
Cc1c(O)ccc2c3c(c(=O)oc12)CCCC3	-3.1	32.1*	-5.1	2.5	71.2*	64.4*
N=C1c2c(cc(=O)n3c2[nH]c2ccccc23)CN1CCN1CCOCC1	0.6	14.9*	-2.2	1.9	-5.7	-6.0
O=C(CC(Nc1ccccc1Cl)C(=O)O)c1ccccc1 (stereo not given)	2.1	0.8	-8.0	-0.6	nt	nt
O=C(c1cc(C2CCCCN2S(=O)(=O)c2cccs2)on1)N1CCOCC1 (stereo not given)	-5.8	-0.2	-1.1	0.3	nt	nt
C[C@H](O)[C@@H]1C(=O)N2CCc3c([nH]c4ccccc34)[C@@H]2C[C@@H]1N(C)C(=O)Nc1ccc(Br)cc1	-2.4	37.3*	nt	1.2	2.1	3.8
N/C(=N\O)c1ccc([N+](=O)[O-])s1	-2.1	0.7	1.9	2.9	nt	nt
CC[n+]1c(/C=C/N(C)c2ccccc2)oc2ccc(F)cc21	-6.7	-0.2	-6.7	2.9	nt	nt
CCOC(=O)c1cc(-c2cccs2)nc2onc(C)c12	-0.1	18.2*	-3.4	-0.6	-166.0	-157.4
CC(C)OC(=O)CC(=O)CSc1nc2c(cc1C#N)CCCC2	-1.8	20.4*	-10.2	0.3	71.2*	76.8*
O=C(Nc1ccc(F)cc1)OCc1cn(Cc2c(F)cccc2F)nn1	-1.9	0.0	nt	nt	nt	nt
C=CCN1C(=O)[C@@H](CC(=O)NCCC(C)C)[C@]2(C(=O)OC)CCCCC=C12	-3.7	0.2	nt	nt	nt	nt
COc1cc(C2Nc3ccccc3C(=O)N2NS(C)(=O)=O)ccc1O (stereo not given)	-4.0	27.1*	-6.7	1.6	4.8	6.8*
CCCCNC(=O)C1(C)CCCCN1Cc1ccc(OCc2ccccc2)cc1 (stereo not given)	-5.1	0.5	0.4	2.7	nt	nt
CCCCNC(=O)N(C)c1nncnc1C(=O)NC	-1.4	-0.6	-13.1	-1.2	nt	nt
CCCOc1ccc(-c2cc3onc(-c4ccccc4)c3c(=O)n2C)cc1	5.8	-0.1	-1.7	0.4	nt	nt
CCC(=O)c1cc2c(C)cc(=O)oc2c(C)c1OC(=O)C(C)C	3.5	139.3*	-7.2	-0.6	154.9*	178.7*
CCC(C(=O)O)N1C(=O)/C(=C/C(C)=C/c2ccccc2)SC1=S (stereo not given)	-3.9	0.1	-1.9	1.6	nt	nt
CCOC(=O)N/N=C(\CCC(=O)O)c1cccs1	-3.3	0.1	-1.6	0.5	nt	nt
Cc1ccc(C23OCCN2CCn2nc4ccccc4c23)cc1 (stereo not given)	-1.9	43.9*	3.7	1.4	1.9	2.3
COc1ccc(C2CC(=O)C(c3ccc(F)cc3)=CN2Cc2ccccc2)cc1 (stereo not given)	-2.5	0.0	nt	-0.3	nt	nt
SMILES	SMARCA2 activ	KLK7 zymogen act	bovine MsrA act	MsrA inh	proKLK7 act conf	EDANS-DABCYL int	others
O=c1cc(CN2CCOCC2)c2cc(Cl)c(O)cc2o1	-2.9	54.1*	-2.7	2.2	62.7*	76.9*
COc1cc(OC)c(/C=N/n2c(C3CCCCC3)n[nH]c2=S)c(OC)c1	1.0	10.3	-1.6	2.0	nt	nt
O=C(OCC(=O)N1CCOCC1)c1ccc2ccccc2c1O	7.3	5.5	-1.8	1.2	nt	nt
CCOC(=O)c1nn(-c2ccccc2)c(C(=O)OCC)c1N	3.6	18.5*	-3.5	1.1	9.0	10.8*
CCOC(=O)C1CCCN(C(=O)c2ccc(F)c(Cl)c2)CC1 (stereo not given)	0.4	0.6	-3.9	-0.9	nt	nt
CCOC(=O)N1CCN(C(=O)C[C@H]2C[C@@]3(C(=O)OC)C(=C[C@H](COCc4ccccc4)O[C@@H]3C)N(Cc3ccco3)C2=O)CC1	-2.1	-0.1	nt	nt	nt	nt
